Drawing on ChEMBL document CHEMBL1201862, “PubChem BioAssay data set” (2004), this text covers IC90 for four molecules.

Entries with a potency or affinity are not part of this list.

A short description of this assay: M. tuberculosis growth inhibition, dose response, 7H9 media, purified and synthesized compounds, set 5 (AID 504903). In kind it is functional.
A word on the IC90: it is the concentration at which the effect reaches the 90% level. Regarding `Cc1[nH]c2ccccc2c1C(=O)COC(=O)c1ccc([N+](=O)[O-])s1`, the IC90 is > 50.5 µM (active).
With `CNC(=O)CSc1nc2ccccc2c(=O)[nH]1` the figure was > 100 µM (active); with `O=C(CSc1ccccn1)NC1CCCCC1`, > 100 µM (active); with `CCCc1cc(C(N)=S)ccn1`, > 100 µM (active).
